Assay results as given in PubChem BioAssay (NCI).
This is part of a sample that, as a whole, favours compounds with a hit. Of some 79,000 tested, about 15% had one in any assay. Rule as the data show it: active = growth inhibition above about 70%; inactive = the rest. Where a SMILES comes first, the peptide text is derived from it. [ ]: non-standard residue; d: D form. The star is where a group is joined. ξ: configuration not given here. ξF = NC(Cc1ccccc1)C(=O)O; Cbz = O=C(OCc1ccccc1)*; Aib = CC(C)(N)C(=O)O

Tests used:
[1] = NCI Yeast Anticancer Drug Screen. Data for the rad50 strain (AID 155);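 also: 0% = growth of vehicle-only cultures of the same strain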; conditions: S. cerevisiae rad50 strain growth inhibition; at 50.0 µM; stronger effect = higher value
Method in brief: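 Vehicle-treated cultures provide the reference for the growth inhibition reported for compound-exposed, repair-deficient yeast.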

[2] = NCI Yeast Anticancer Drug Screen. Data for the mec2-1 strain (AID 157); conditions: S. cerevisiae mec2-1 strain, at 50.0 µM, stronger effect = higher value
Method in brief: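 Each compound was tested on mec2-1 yeast, a strain altered in DNA damage repair or cell cycle control. Growth inhibition is reported relative to vehicle.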

[3] = NCI Yeast Anticancer Drug Screen. Data for the cln2 rad14 strain (AID 165);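 also: 0% = growth equal to vehicle treated cultures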; conditions: S. cerevisiae cln2 rad14 strain, at 50.0 µM, stronger effect = higher value
Method in brief: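 Test compounds were added to cln2 rad14 yeast cultures; inhibition of growth was then determined by comparison with vehicle treatment.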

[4] = NCI Yeast Anticancer Drug Screen. Data for the mlh1 rad18 strain (AID 175); conditions: S. cerevisiae mlh1 rad18 strain growth inhibition; at 50.0 µM; stronger effect = higher value
Method in brief: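 Inhibition values reflect reduced growth of mutant yeast versus vehicle-treated controls following compound exposure; the mutations affect DNA damage repair.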

[5] = NCI Yeast Anticancer Drug Screen. Data for the bub3 strain (AID 167); conditions: S. cerevisiae bub3 mutant strain, at 50.0 µM, stronger effect = higher value
Method in brief: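 Mutant yeast screening strain plus compound; vehicle-treated cultures serve as the 0% inhibition reference.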

[6] = NCI Yeast Anticancer Drug Screen. Data for the sgs1 mgt1 strain (AID 161);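 also: 0% = growth of cultures given vehicle only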; conditions: S. cerevisiae sgs1 mgt1 strain, at 50.0 µM, stronger effect = higher value
Method in brief: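 Genetically altered yeast, compound exposure, growth inhibition relative to vehicle.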

Measured: growth inhibition

CCCCB1OB(CCCC)OB(CCCC)O1
inactive: [1] -1.65% | [2] -17.8% | [3] 5.25% | [4] 4.25%

NN(c1ccccc1)c1ccccc1
inactive: [1] 23.5% | [2] 6.45% | [3] 25.9% | [5] 24.2% | [4] 19.1%

CCC1=C[C@H]2CN(CCc3c([nH]c4ccccc34)[C@@](C(=O)OC)(c3cc4c(cc3OC)N(C)[C@H]3[C@@](O)(C(=O)NC)[C@H](OC(C)=O)[C@]5(CC)C=CCN6CC[C@]43[C@@H]65)C2)C1
inactive: [1] 2.65% | [2] -1.75% | [3] -2.05% | [5] 16.4% | [4] -12.4%

O=C(O)c1ccc(Cl)c(N=C/C=C/c2ccccc2)c1
inactive: [1] 1.85% | [2] -37.5% | [3] -15.3% | [5] 3.45% | [4] -6.9%

c1ccc(-n2cccc2)cc1
inactive: [1] 7.4% | [2] 7.05% | [3] -30% | [5] -3.7% | [4] -11.6%

NC(Cc1cccs1)C(=O)O (centres undefined)
inactive: [1] -31.9% | [2] -21.9% | [3] -43% | [5] -2.5% | [4] -37.1%

CCOC(=O)CC1CC(CN)(C(=O)OCC)CO1 (centres undefined)
inactive: [1] -21.6% | [2] 12.2% | [3] 3.65% | [5] -0.4% | [4] -22.9%

CC(=O)NC1CC(=O)N(c2ccccc2)C1=O (centres undefined)
inactive: [1] 16.4% | [2] 7.8% | [3] 5.9% | [5] -1.8% | [4] -19.1%

COc1cc(C)c([N+](=O)[O-])cc1[N+](=O)[O-]
inactive: [1] 4.15% | [2] 8.2% | [3] -2.35% | [5] -10.1% | [4] 1%

CC=C(c1ccc(OC)cc1)c1ccc(OC)cc1
inactive: [1] 0.9% | [2] -9.95% | [3] -46.9% | [5] 2.55% | [4] -4.5%

O=C1OC2c3ccccc3C3CC(=O)C2C13 (centres undefined)
inactive: [1] 10.2% | [2] -5.7% | [3] 6.25% | [5] 1.25% | [4] 7.65%

CCn1c(=O)c(Cl)c2n(C)c3ccccc3n2c1=O
inactive: [1] -6.2% | [2] -7.7% | [3] -4.4% | [5] 10.6% | [4] -1.05%

COC(=O)c1ccc(C(=O)OC)cc1
inactive: [1] -12.2% | [2] -26.1% | [3] 12.2% | [5] 8.95% | [4] 11.3%

COc1cc2c(c([N+](=O)[O-])c1)NC(=O)C(C)S2 (centres undefined)
inactive: [1] -11.3% | [2] -33.6% | [3] 28.8% | [5] 2.15% | [4] 3.65%

COc1cccc(C=Nc2cc(C)ccn2)c1O.COc1cccc(C=Nc2cc(C)ccn2)c1O.[Cu]
inactive: [1] 3.45% | [2] -7.75% | [3] 14.2% | [5] -11.6% | [4] 38.6%

CNC(=S)Nc1ccccc1
inactive: [1] -21.3% | [2] -33.8% | [3] -8.15% | [5] -5.35% | [4] 18.8%

Oc1ccc2cc(O)ccc2c1
inactive: [1] -5.45% | [2] -25.6% | [3] -7.8% | [5] -20.4% | [4] -5.85%

CC1=C(CCC(C)CO)OC2CC3C4CCC5CC(O)CCC5(C)C4CCC3(C)C12 (centres undefined)
inactive: [1] -4.5% | [2] -22.6% | [3] -1.9% | [5] -21.1% | [4] -16.4%

O=C1NC(=O)/C(=C/CCCO)N1
inactive: [1] 2.85% | [2] -5.3% | [3] -8.95% | [5] -0.25% | [4] -6.6%

N#Cc1c(-c2ccccc2)ssc1=S
inactive: [1] 31.4% | [2] 25.1% | [3] -20.8% | [5] 11.8% | [4] 12.6%

Cc1ccc(C(C)[N+](=O)[O-])cc1 (centres undefined)
inactive: [1] 13.2% | [2] 18.1% | [3] -13.7% | [5] 0.45% | [4] 18.2%

Cc1cccc(CN)n1
inactive: [1] -2.55% | [2] -29.2% | [3] 4.05% | [5] -5.85% | [4] 2.15%

COc1cc2c(cc1OC)C1=C(/C=C\C(C)=O)CCN1CC2
inactive: [1] -6.9% | [2] 20.9% | [3] -8.65% | [5] 0.1% | [4] 5.55%

CN(C)S(=O)(=O)c1ccc(NC(=O)OC(C)(c2ccccc2)C2CCCCC2)cc1 (centres undefined)
inactive: [1] 17.4% | [2] 2% | [3] 7.75% | [5] 1.35% | [4] 4%

COc1c2ccoc2c(OC)c2oc(=O)ccc12
inactive: [1] 13.3% | [2] -23.6% | [3] 17.2% | [5] -4% | [4] -2.45%

CCCC(C)C(=O)OC1CCCCC1C (centres undefined)
inactive: [1] -0.95% | [2] 4.25% | [3] -45.6% | [5] 8.1% | [4] 0.6%

CC(=O)c1cccc(N2COC(C)(C)c3nc4ccccc4n3C2)c1
inactive: [1] 5.9% | [2] -9.85% | [3] 12.8% | [5] -19.9% | [4] -0.05%

C[N+]1(C)CCC(O)C(c2ccccc2)C1 (centres undefined)
inactive: [1] -8.9% | [2] -0.45% | [3] -22.5% | [5] -8.1% | [4] -0.7%

c1ccc(COc2ccc(OCc3ccccc3)cc2)cc1
inactive: [1] -1.5% | [2] 3.8% | [3] -31.6% | [5] -10.2% | [4] 3%

NC(=O)C(N)CC(=O)O (centres undefined)
inactive: [1] 6.15% | [2] -5.9% | [3] -16.1% | [5] 6.5% | [4] 11.1%

CC(C)(NC(=O)OCc1ccccc1)C(=O)NC(Cc1ccccc1)C(=O)O (centres undefined) (Cbz-[Aib]-[ξF]-OH)
inactive: [1] -26.6% | [2] -61% | [3] 19.8% | [5] 11.2% | [4] -11.3%

CCOC(=O)C1=C(O)c2c(OC)ccc(OC)c2C(=O)C1=O
inactive: [1] -23.6% | [2] -43.5% | [3] 3.65% | [5] -16% | [4] -30%

O=C(NO)C(=O)Nc1ccc(Cl)cc1[N+](=O)[O-]
inactive: [1] 47% | [2] 28.4% | [3] 42% | [5] 49.1% | [4] 44.7%

Cc1ccc(C(=O)CC(C#N)c2ccccc2)cc1 (centres undefined)
inactive: [1] 25.6% | [2] 17.4% | [3] 18.1% | [5] 5.55% | [4] 12.7%

CCOC(=O)CNC1C(NC(C)=O)C(OC)OC2COC(c3ccccc3)OC21 (centres undefined)
inactive: [1] -7.7% | [6] 6.7% | [3] -12.3% | [5] -0.75% | [4] -2.4%

Cc1ccc(C2(C#N)CCCC2)cc1
inactive: [1] 5.55% | [6] 12% | [3] 3.85% | [5] 15.6% | [4] 4.7%

CCCCCCCCCCCCCCCCS(=O)(=O)N/N=C/c1ccc(N(C)C)cc1
inactive: [1] 26.1% | [6] 17.1% | [3] 12.3% | [5] 1.95% | [4] 13.7%

CCC=Nc1ccccc1CO
inactive: [1] 12.2% | [6] -1.05% | [3] 30.3% | [5] -4% | [4] 5.4%

CCOC1NC(/N=C/c2ccc(OC)cc2)=C(C#N)C1C#N (centres undefined)
inactive: [1] -29.2% | [6] -49.5% | [3] 12.4% | [5] -28.1% | [4] -35%

O=C(Nc1ccccc1)C(=O)Nc1ccccc1
inactive: [1] 5.4% | [6] -8.05% | [3] -12.7% | [5] -10.9% | [4] -4.25%

Cc1cc(-c2ccccc2)n(C(C(=O)c2ccccc2)c2ccccc2)n1 (centres undefined)
inactive: [1] 13.8% | [6] -0.15% | [3] -5.6% | [5] -26.7% | [4] -15.2%

Cc1c(NC(=O)Nc2c(Cl)cccc2Cl)c(=O)n(-c2ccccc2)n1C
inactive: [1] -42.8% | [6] -15.5% | [3] -10.2% | [5] -29.9% | [4] -39.9%

[N-]=[N+]=NS(=O)(=O)CCc1ccc(Cl)cc1
inactive: [1] 4.55% | [6] -12.4% | [3] -55% | [5] -17.9% | [4] 4.85%

COC1CC(NC(C)=O)C(OC(C)=O)C(C)O1 (centres undefined)
inactive: [1] -1.5% | [6] -5.65% | [3] -29.2% | [5] -7.55% | [4] -1.4%

O=C1CCC(C(=O)O)N1 (centres undefined)
inactive: [1] -9.2% | [6] -20.9% | [3] 1.15% | [5] 7.7% | [4] -7.8%

CCCCCCC(=O)/C=C/c1ccc(OC)cc1
inactive: [1] -12.5% | [6] -14% | [3] 3.6% | [5] -11.6% | [4] -16.1%

CC(C)Oc1c(N(C)CCO)c2cc(Cl)ccc2oc1=O
inactive: [1] -6.1% | [6] 3.45% | [3] 19.6% | [5] 5.75% | [4] 3.05%
